Residue numbers refer to the chain shown, from its start.
Key:
Test in all cases: PBM; 200 nM protein, PBS
Settings in all cases: dsDNA, one strand shown
HOXC9 [1] = biological target: HOXC9 (Homo sapiens, UniProt P31274 178-260, K195R)
HOXC9 [2] = biological target: HOXC9 (Homo sapiens, UniProt P31274 178-260)
HOXC9 [3] = biological target: HOXC9 (Homo sapiens, UniProt P31274 178-260, R193K)
VAX1 = VAX1 (Homo sapiens, UniProt Q5SQQ9 86-172)
HOXC9 [4] = biological target: HOXC9 (Homo sapiens, UniProt P31274 178-260, R222W)
HOXA2 [5] = biological target: HOXA2 (Homo sapiens, UniProt O43364 129-215, Y150S)
HOXA2 [6] = biological target: HOXA2 (Homo sapiens, UniProt O43364 129-215)
PAX4 [7] = biological target: T1, PAX4 (Homo sapiens, UniProt O43316 9-242, R200K)
T1 sequence: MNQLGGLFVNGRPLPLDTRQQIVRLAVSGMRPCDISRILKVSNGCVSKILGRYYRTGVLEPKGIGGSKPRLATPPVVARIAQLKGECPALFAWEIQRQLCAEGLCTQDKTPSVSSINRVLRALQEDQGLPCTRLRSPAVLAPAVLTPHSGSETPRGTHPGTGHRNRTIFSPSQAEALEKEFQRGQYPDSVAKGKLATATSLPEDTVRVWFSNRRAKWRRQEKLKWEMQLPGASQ

PAX4 [8] = biological target: T2, PAX4 (Homo sapiens, UniProt O43316 9-242)
T2 sequence: T1 sequence with K192R

PAX4 [9] = biological target: T3, PAX4 (Homo sapiens, UniProt O43316 9-242, F177V)
T3 sequence: T1 sequence with F169V, K192R

PAX4 [10] = biological target: T4, PAX4 (Homo sapiens, UniProt O43316 9-242, F177Y)
T4 sequence: T1 sequence with F169Y, K192R

PAX4 [11] = biological target: T5, PAX4 (Homo sapiens, UniProt O43316 9-242, R227W)
T5 sequence: T1 sequence with K192R, R219W

VENTX = biological target: T6, VENTX (Homo sapiens, UniProt O95231 78-163)
T6 sequence: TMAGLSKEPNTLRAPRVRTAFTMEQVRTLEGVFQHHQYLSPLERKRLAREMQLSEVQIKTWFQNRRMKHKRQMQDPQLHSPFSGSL

HOXB9 [12] = biological target: HOXB9 (Homo sapiens, UniProt P17482 171-250, T197M)
HOXA7 [13] = biological target: HOXA7 (Homo sapiens, UniProt P31268 116-202)
HOXC10 = HOXC10 (Homo sapiens, UniProt Q9NYD6 254-340, K271E)
HOXA7 [14] = biological target: HOXA7 (Homo sapiens, UniProt P31268 116-202, W177C)
HOXB9 [15] = biological target: HOXB9 (Homo sapiens, UniProt P17482 171-250)
HOXB9 [16] = biological target: HOXB9 (Homo sapiens, UniProt P17482 171-250, R186Q)
Sequence of HOXB9 (Homo sapiens, UniProt P17482 171-250, R186Q) (P17482 171-250 R186Q): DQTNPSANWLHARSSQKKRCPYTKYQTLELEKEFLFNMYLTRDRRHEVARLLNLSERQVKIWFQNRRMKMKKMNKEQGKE

Sequence of HOXA7 (Homo sapiens, UniProt P31268 116-202, W177C) (P31268 116-202 W177C): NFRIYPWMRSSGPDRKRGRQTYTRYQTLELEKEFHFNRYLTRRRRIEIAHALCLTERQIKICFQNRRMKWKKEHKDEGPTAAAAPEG
Sequence of VAX1 (Q5SQQ9 86-172): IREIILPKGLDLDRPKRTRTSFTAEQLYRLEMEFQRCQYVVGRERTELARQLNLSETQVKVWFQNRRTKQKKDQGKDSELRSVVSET
Sequence of HOXA2 (Homo sapiens, UniProt O43364 129-215, Y150S) (O43364 129-215 Y150S): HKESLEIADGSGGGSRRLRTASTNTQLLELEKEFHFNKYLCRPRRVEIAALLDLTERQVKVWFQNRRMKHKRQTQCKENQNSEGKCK
Sequence of HOXA2 (Homo sapiens, UniProt O43364 129-215) (O43364 129-215): as the sequence (O43364 129-215 Y150S) above, with S22Y counted along it
Sequence of HOXA7 (Homo sapiens, UniProt P31268 116-202) (P31268 116-202): as the sequence (P31268 116-202 W177C) above, with C62W counted along it
Sequence of HOXB9 (Homo sapiens, UniProt P17482 171-250, T197M) (P17482 171-250 T197M): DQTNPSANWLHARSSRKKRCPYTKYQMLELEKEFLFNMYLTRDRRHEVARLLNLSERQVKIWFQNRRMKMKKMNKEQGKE
Sequence of HOXC10 (Q9NYD6 254-340 K271E): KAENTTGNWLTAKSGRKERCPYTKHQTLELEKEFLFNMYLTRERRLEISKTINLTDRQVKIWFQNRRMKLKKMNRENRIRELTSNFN
Sequence of HOXC9 (Homo sapiens, UniProt P31274 178-260, R193K) (P31274 178-260 R193K): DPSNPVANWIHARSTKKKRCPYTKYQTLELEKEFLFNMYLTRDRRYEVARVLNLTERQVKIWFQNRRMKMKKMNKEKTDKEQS
Sequence of HOXC9 (Homo sapiens, UniProt P31274 178-260) (P31274 178-260): as the sequence (P31274 178-260 R193K) above, with K16R counted along it
Sequence of HOXC9 (Homo sapiens, UniProt P31274 178-260, R222W) (P31274 178-260 R222W): as the sequence (P31274 178-260 R193K) above, with K16R, R45W counted along it
Sequence of HOXC9 (Homo sapiens, UniProt P31274 178-260, K195R) (P31274 178-260 K195R): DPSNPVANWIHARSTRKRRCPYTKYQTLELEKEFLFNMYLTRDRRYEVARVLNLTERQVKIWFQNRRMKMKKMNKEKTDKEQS
Sequence of HOXB9 (Homo sapiens, UniProt P17482 171-250) (P17482 171-250): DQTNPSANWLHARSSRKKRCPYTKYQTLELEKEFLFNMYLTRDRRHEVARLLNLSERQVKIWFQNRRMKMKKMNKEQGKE

GTCAATTA
binding signal (HOXC9 [1]): 11.9 upbm affinity estimate (log intensity, higher = more binding, comparable within an allelic series)
binding signal (HOXC9 [2]): 12 upbm affinity estimate (log intensity, higher = more binding, comparable within an allelic series)
binding signal (HOXC9 [3]): 11.9 upbm affinity estimate (log intensity, higher = more binding, comparable within an allelic series)
binding signal (VAX1): 13.3 upbm affinity estimate (log intensity, higher = more binding, comparable within an allelic series)
binding signal (HOXC9 [4]): 10.7 upbm affinity estimate (log intensity, higher = more binding, comparable within an allelic series)
binding signal (HOXA2 [5]): 10.7 upbm affinity estimate (log intensity, higher = more binding, comparable within an allelic series)
binding signal (HOXA2 [6]): 12.3 upbm affinity estimate (log intensity, higher = more binding, comparable within an allelic series)

AATTAGTC
binding signal (PAX4 [7]): 11.7 upbm affinity estimate (log intensity, higher = more binding, comparable within an allelic series)
binding signal (PAX4 [8]): 12.2 upbm affinity estimate (log intensity, higher = more binding, comparable within an allelic series)
binding signal (PAX4 [9]): 10.4 upbm affinity estimate (log intensity, higher = more binding, comparable within an allelic series)
binding signal (PAX4 [10]): 10.8 upbm affinity estimate (log intensity, higher = more binding, comparable within an allelic series)
binding signal (PAX4 [11]): 10.9 upbm affinity estimate (log intensity, higher = more binding, comparable within an allelic series)

CTAATTGA
binding signal (VENTX): 12.8 upbm affinity estimate (log intensity, higher = more binding, comparable within an allelic series)
binding signal (PAX4 [7]): 11.5 upbm affinity estimate (log intensity, higher = more binding, comparable within an allelic series)
binding signal (PAX4 [8]): 12.2 upbm affinity estimate (log intensity, higher = more binding, comparable within an allelic series)
binding signal (PAX4 [9]): 10.4 upbm affinity estimate (log intensity, higher = more binding, comparable within an allelic series)
binding signal (PAX4 [10]): 10.8 upbm affinity estimate (log intensity, higher = more binding, comparable within an allelic series)
binding signal (VAX1): 13.5 upbm affinity estimate (log intensity, higher = more binding, comparable within an allelic series)
binding signal (PAX4 [11]): 10.7 upbm affinity estimate (log intensity, higher = more binding, comparable within an allelic series)
binding signal (HOXA2 [5]): 10.6 upbm affinity estimate (log intensity, higher = more binding, comparable within an allelic series)
binding signal (HOXA2 [6]): 12.6 upbm affinity estimate (log intensity, higher = more binding, comparable within an allelic series)

AGCAATTA
binding signal (HOXB9 [12]): 9.96 upbm affinity estimate (log intensity, higher = more binding, comparable within an allelic series)
binding signal (VENTX): 12.4 upbm affinity estimate (log intensity, higher = more binding, comparable within an allelic series)
binding signal (HOXA7 [13]): 11.7 upbm affinity estimate (log intensity, higher = more binding, comparable within an allelic series)
binding signal (HOXC10): 11.8 upbm affinity estimate (log intensity, higher = more binding, comparable within an allelic series)
binding signal (VAX1): 12.9 upbm affinity estimate (log intensity, higher = more binding, comparable within an allelic series)
binding signal (HOXA2 [5]): 10.8 upbm affinity estimate (log intensity, higher = more binding, comparable within an allelic series)
binding signal (HOXA7 [14]): 8.7 upbm affinity estimate (log intensity, higher = more binding, comparable within an allelic series)
binding signal (HOXA2 [6]): 12.5 upbm affinity estimate (log intensity, higher = more binding, comparable within an allelic series)

CAATTAAG
binding signal (VENTX): 12.5 upbm affinity estimate (log intensity, higher = more binding, comparable within an allelic series)
binding signal (HOXA7 [13]): 11.5 upbm affinity estimate (log intensity, higher = more binding, comparable within an allelic series)
binding signal (VAX1): 13 upbm affinity estimate (log intensity, higher = more binding, comparable within an allelic series)
binding signal (HOXA2 [5]): 10.7 upbm affinity estimate (log intensity, higher = more binding, comparable within an allelic series)
binding signal (HOXA7 [14]): 8.83 upbm affinity estimate (log intensity, higher = more binding, comparable within an allelic series)
binding signal (HOXA2 [6]): 12.2 upbm affinity estimate (log intensity, higher = more binding, comparable within an allelic series)

ATCAATTA
binding signal (HOXB9 [12]): 10.1 upbm affinity estimate (log intensity, higher = more binding, comparable within an allelic series)
binding signal (HOXC9 [1]): 12.5 upbm affinity estimate (log intensity, higher = more binding, comparable within an allelic series)
binding signal (VENTX): 12.7 upbm affinity estimate (log intensity, higher = more binding, comparable within an allelic series)
binding signal (HOXA7 [13]): 11.7 upbm affinity estimate (log intensity, higher = more binding, comparable within an allelic series)
binding signal (PAX4 [7]): 11.8 upbm affinity estimate (log intensity, higher = more binding, comparable within an allelic series)
binding signal (PAX4 [8]): 12.4 upbm affinity estimate (log intensity, higher = more binding, comparable within an allelic series)
binding signal (HOXB9 [15]): 11.7 upbm affinity estimate (log intensity, higher = more binding, comparable within an allelic series)
binding signal (HOXC9 [2]): 12.6 upbm affinity estimate (log intensity, higher = more binding, comparable within an allelic series)
binding signal (HOXC9 [3]): 12.6 upbm affinity estimate (log intensity, higher = more binding, comparable within an allelic series)
binding signal (PAX4 [9]): 10.7 upbm affinity estimate (log intensity, higher = more binding, comparable within an allelic series)
binding signal (HOXC10): 11.9 upbm affinity estimate (log intensity, higher = more binding, comparable within an allelic series)
binding signal (PAX4 [10]): 11.2 upbm affinity estimate (log intensity, higher = more binding, comparable within an allelic series)
binding signal (VAX1): 13.3 upbm affinity estimate (log intensity, higher = more binding, comparable within an allelic series)
binding signal (HOXB9 [16]): 11.5 upbm affinity estimate (log intensity, higher = more binding, comparable within an allelic series)
binding signal (HOXC9 [4]): 11.1 upbm affinity estimate (log intensity, higher = more binding, comparable within an allelic series)
binding signal (PAX4 [11]): 11 upbm affinity estimate (log intensity, higher = more binding, comparable within an allelic series)
binding signal (HOXA2 [5]): 10.9 upbm affinity estimate (log intensity, higher = more binding, comparable within an allelic series)
binding signal (HOXA7 [14]): 8.98 upbm affinity estimate (log intensity, higher = more binding, comparable within an allelic series)
binding signal (HOXA2 [6]): 12.7 upbm affinity estimate (log intensity, higher = more binding, comparable within an allelic series)

From paper PMC11006913
